High-throughput results (PubChem)
FMDV antiviral = blocks foot and mouth disease virus; AID 1159524; Potency, µM (top dose mostly 57.9 µM), actives largely listed as inhibitors; FMDV antiviral cell-based qHTS; actives 1.2% (n = 410,000); calls by dose curve; tested in HEK293T cells; also: read-out not given here; nearly all actives have a fitted effect of over 45% in size
VACV Venus inh = inhibitors of vaccinia virus (Venus reporter); Potency, µM (series often up to 36.5 µM), usual class: inhibitors; AID 720580; Vaccinia virus Venus reporter expression, fluorescence; actives 0.46% (n = 330,000); calls by dose curve; tested in A549 cells; also: nearly all actives have a fitted effect of over 30% in size
HCV inh = inhibitors of hepatitis C virus infection. AID 651820. Potency, µM (doses to about 41.8 µM), most hits filed as inhibitors. actives 3.4% (n = 340,000). Huh7.5.1 HCVcc-Cre infection, luciferase reporter, 44 h; active = well fitted inhibition curve with a large enough effect; inconclusive = small, poorly fitted or top-dose-only effect, or another doubt; inactive = no such curve, though single readings can be large or run the other way
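Seed cells (1,000/well) for 4 h; treat with compound and infect with HCVcc-Cre, moi about 0.5. Incubate 44 h, then detect luciferase activity.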
Vaccinia mCherry = inhibitors of vaccinia virus infection (mCherry reporter signal); actives 0.63% (n = 310,000); Vaccinia virus mCherry reporter infection, fluorescence; Potency, µM (highest dose often 36.5 µM), most hits filed as inhibitors; AID 720579; calls by dose curve; tested in A549 cells; also: nearly all actives have a fitted effect of over 35% in size
HCMV antiviral = blocks human cytomegalovirus replication. HFF cells, HCMV-luciferase reporter, 72 h; stronger effect = lower value. activity change, negative = inhibition, % at 57.5 µM. actives 4.5% (n = 410,000); in the data active = activity change below about -60%; inconclusive = no clear call, values can overlap the other calls; inactive = above about -39%
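Steps: HFFs plated, 16 h 37C; compounds added; HCMV-luciferase added to MOI 1 PFU/cell; 72 h 37C; OneGlo reagent, 5 min room temperature; luminescence read, normalized to controls.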
Hits are given with their value; i = inactive; ? = inconclusive; nt = no result given; [ ] = another dose, or the depositor's remark. Most compounds without a hit are left out; they make up all but 7.3% or so of the library.

SMILES	FMDV antiviral	VACV Venus inh	HCV inh	Vaccinia mCherry	HCMV antiviral
COc1ccccc1N1CCN(CC2CN3C(=O)N(C)c4ccccc4C3=N2)CC1 (centres undefined)	i	i	nt	i	nt
CN1CCCN(C(c2ccccc2)c2ccc(Cl)cc2)CC1 (centres undefined)	i	?	1.3µM	?	?
Cc1cc(C)cc(OCC(=O)OCC(=O)Nc2c(C)n(C)n(-c3ccccc3)c2=O)c1	i	i	1µM	i	i
COc1ccc2cc(CO)c(Cl)nc2c1	i	nt	i	nt	i
CN1CCN(c2ccccc2NC(=O)c2ccc(-c3ccc(Cl)c(Cl)c3)o2)CC1	i	i	i	i	i
O=C(Nc1nc(-c2ccccc2Cl)cs1)c1cccnc1	?	nt	32µM	nt	i
COc1ccc(NC(=O)CSC2=Nc3ccccc3C3=NC(CCC(=O)NCc4ccco4)C(=O)N23)cc1 (centres undefined)	?	i	nt	i	i
Cc1ccc(NC(=O)Cn2c(=O)n(CCCCCC(=O)NCc3ccc(F)cc3)c(=O)c3sccc32)cc1C	i	i	nt	i	i
O=C(NCc1ccccn1)C(=O)NCC1OCCN1S(=O)(=O)c1ccc(F)cc1 (centres undefined)	i	i	i	i	i
O=C(NOCc1ccccc1)OCc1ccccc1	i	i	?	i	i
CCOC(=O)c1csc(COc2ccc(OC)cc2)n1	i	i	i	i	i
CN(C)c1ccc(/C=C2\CCc3cc(N)ccc32)cc1	nt	i	nt	i	nt
COc1cccc(N2CCN(C(=O)c3cc(-c4ccccc4)nc4c3cnn4C(C)C)CC2)c1	i	nt	11.2µM	nt	i
COc1ccc(/C=c2\sc3nc(=O)c(C)nn3c2=O)c(OC)c1	i	i	i	i	-62
COc1ccc(/C=N/NC(=O)Nc2cccc3nsnc23)cc1OC	i	i	5.6µM	i	i
N=c1ccn(Cc2ccccc2Cl)cc1	?	?	2.5µM	nt	-85
Cc1ccc(C(=O)Nc2nc(COc3ccccc3)cs2)s1	nt	i	11µM	i	-75
O=C(N/N=C/c1cc(Cl)cc([N+](=O)[O-])c1O)c1ccc2c(c1)OCO2	i	nt	?	nt	i
CN(N=O)c1ccc(/C=C/c2ccnc3ccccc23)cc1	nt	i	nt	i	nt
O=[N+]([O-])c1ccc(Oc2cccc3cccnc23)c([N+](=O)[O-])c1	?	i	i	?	-69
CC(C)(C)C(=O)/C(=C\c1ccc([N+](=O)[O-])cc1)n1cncn1	nt	nt	3.16µM	nt	nt
CCN(Cc1cccc(S(=O)(=O)O)c1)c1ccc(C(=C2C=CC(=[N+](CC)Cc3cccc(S(=O)(=O)O)c3)C=C2)c2ccc(O)cc2S(=O)(=O)O)cc1	nt	i	nt	10µM	nt
CCC(CO)Oc1cc(NCc2ccc(O)cc2)c2ncn(C(C)C)c2c1 (centres undefined)	i	i	i	?	i
COc1ccc(NS(=O)(=O)c2cccc(NC(=O)CCC(=O)c3cccs3)c2)cc1	i	i	i	i	i
CCCCCOC(=O)CSc1ncnc2c1sc1nc(N3CCOCC3)c3c(c12)CCCC3	i	i	nt	i	i
SMILES	FMDV antiviral	VACV Venus inh	HCV inh	Vaccinia mCherry	HCMV antiviral
COc1ccc(NC(=O)c2cc(-c3ccc(OC)c(OC)c3)nc3ccccc23)c(OC)c1	i	i	?	i	-75
CC(Sc1nc2ccccc2c(=O)n1CC1CCCO1)C(=O)Nc1ccc(S(N)(=O)=O)cc1 (centres undefined)	i	i	i	i	i
Nc1nc(N)c2c(OCc3ccc(C(F)(F)F)cc3)cccc2n1	nt	10µM	nt	10µM	nt
CCOc1ccc(C(=O)NNC(=O)C2CC(=O)N(c3ccc(C)cc3)C2)cc1 (centres undefined)	i	i	i	i	i
Nc1nc(=O)n(C2OC(CO)C(O)C2O)cc1F (centres undefined)	i	i	nt	2µM	-99
CC(C)[C@H](NC(=O)c1ccc(C(C)(C)C)cc1)C(=O)N1CCN(Cc2ccc3c(c2)OCO3)CC1	?	i	11µM	i	?
COc1ccc(NC(=O)c2oc3ccc(S(=O)(=O)N4CCCCC4)cc3c2C)cc1	18µM	i	nt	i	i
O=C(CNCc1ccc(F)cc1)Nc1cc(S(=O)(=O)N2CCOCC2)ccc1Cl	i	nt	?	nt	i
CC(C)OCCCNc1ncnc2c1[nH]c1ccccc12	18µM	nt	2.5µM	nt	-75
CCOc1ccc(NC(=O)c2nnn(CC(=O)Nc3ccccc3OCC)c2N)cc1	i	i	11µM	i	i
Cn1c(=O)c2cc(S(=O)(=O)Nc3cc(C(=O)O)cc(C(=O)O)c3)ccc2n(C)c1=O	i	nt	i	nt	i
N#Cc1cc([N+](=O)[O-])ccc1NC(=O)CSc1n[nH]c(=O)[nH]c1=O	i	i	i	i	i
CCc1cccc(NC(=O)COC(=O)c2ccccc2OCc2ccccc2Br)c1	nt	13µM	nt	?	nt
CCc1ccc(OCc2cc(=O)n3cc(C)sc3n2)cc1	i	i	nt	i	i
Clc1ccc(C2=NNC(=NCc3ccccc3)SC2)cc1	i	i	i	?	-79
COc1ccc(-c2c(-c3cc(OC)cc(OC)c3)n(C)c3ccc(-c4ccc(S(N)(=O)=O)cc4)cc23)cc1	?	i	10µM	i	i
Cc1ccccc1C(=O)N1CCN(c2ccc(NC(=S)NC(=O)c3cccs3)cc2)CC1	i	nt	?	nt	i
Cc1ccccc1C(=O)Nc1cccc(NC(=O)c2ccc(C(C)(C)C)cc2)c1	i	?	nt	i	i
CCc1cccc2c1NC(=O)C21N2CCCC2C(C(=O)c2ccc3ccccc3c2)C12C(=O)Nc1ccccc12 (centres undefined)	i	i	?	i	-93
O=C(CSc1ccc(Cl)cc1)Nc1ccccc1N1CCN(C(=O)c2ccccc2)CC1	13µM	?	i	nt	i
Cc1c(C(=O)Nc2ccc(F)c(Cl)c2)oc2ccc(S(=O)(=O)N(C)C3CCCCC3)cc12	i	i	nt	i	i
C#CCOCCOCCOCCNc1nc(N2CCN(C(=O)CCCCCCCCCCNC(=O)Cn3cc(C[C@@H](C)O)nn3)CC2)nc(N2CCN(C(=O)CCCCCCCCCCNC(=O)[C@H](CCCN=C(N)N)n3cc(C[C@@H](C)CC)nn3)CC2)n1	?	11µM	i	i	nt
O=c1[nH]sc2ccccc12	i	i	?	i	-73.5
COc1ccc(N2CCN(C(=O)C(Cc3ccccc3)NC(=O)c3ccccc3)CC2)cc1 (centres undefined)	i	i	i	i	i
CCn1cc([N+](=O)[O-])c(C(=O)N2N=C3/C(=C/c4cccs4)CCCC3C2c2cccs2)n1 (centres undefined)	i	nt	10µM	nt	i
SMILES	FMDV antiviral	VACV Venus inh	HCV inh	Vaccinia mCherry	HCMV antiviral
COC(=O)[C@]12CCCCC=C1N(CCC1=CCCCC1)C(=O)[C@H](CC(=O)NCc1ccccc1)C2	i	i	nt	i	i
O=C(c1ccccc1)N1CCN(C(=O)c2ccccc2)c2ccccc21	35.5µM	i	3.16µM	i	-99.8
COc1ccc(C(=O)NNS(=O)(=O)c2ccccc2)cc1OC	i	nt	i	nt	i
OC(CNc1ccccc1)COc1ccc(OCC(O)CNc2ccccc2)cc1 (centres undefined)	?	11µM	?	nt	?
COc1ccc(CCNc2nc(SCc3ccccc3F)nc3ccccc23)cc1OC	i	i	nt	i	i
CCOc1ccc(Cl)cc1/C=C1/C(=O)ON=C1C	39.8µM	i	i	i	i
CNc1cc(C(=O)O)nc2ccccc12	nt	i	nt	i	nt
Cc1cccc(CNC(=O)c2ccc3oc(=O)n(Cc4ccccc4)c3c2)c1	?	i	nt	i	i
C=CCNC(=S)N/N=C/c1ccc(-c2ccc(OC)cc2)o1	14.1µM	?	?	?	i
O=C(Nc1ccc2nc(-c3cccs3)[nH]c2c1)c1ccco1	i	i	?	i	?
Nc1ncn(C2O[C@H](CO)[C@@H](O)[C@H]2O)c(=O)n1 (some centres undefined)	nt	nt	i	nt	nt
O=c1ccsc2ccccc12	i	i	i	i	i
O=C(NCc1cccc(Cl)c1)c1cc(COc2ccc3ncccc3c2)on1	16µM	i	6.3µM	?	?
